Screening results: PubChem BioAssay, several laboratories
Most compounds without a hit are left out; they make up all but 2.3% or so of the library.
KKLEB cytotox – counter-screen for CF NF-kB inhibitors: cytotoxicity. KKLEB CF airway cells viability, ATPlite luminescence, overnight; hits give low values; cells stimulated with P. aeruginosa culture filtrate. activity change (cytotoxicity), % at 5 µM. 0.36% of 360,000 active. AID 602141;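 active means corrected activity change at or below -50% at 5 µM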
iPSC survival up – hiPSC single-cell survival enhancement; ATPlite luminescence; 100% = ROCK inhibitor wells, 0% = DMSO; 0.044% of 360,000 active; survival enhancement, % at 20 µM; AID 602274; in the data active means survival enhancement above about 18%;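 further: cells exposed to compounds for 16 hours before the ATP read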
TWEAK Fn14 block – TWEAK-Fn14 signaling inhibition; TWEAK-stimulated Fn14 reporter cells, luciferase luminescence, 8 h; inhibition, % at 10 µM; 2% of 360,000 active; AID 1159606; in the data active means inhibition above about 50%
HIF-2a block – HIF-2a inhibition | 786-0 RCC cells HIF-2a reporter, luciferase luminescence, overnight | 0.72% of 360,000 active | inhibition, % at 18.8 µM;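 active means inhibition of the luminescence signal of 40% or more relative to plate controls, in a single-dose primary screen at 18.75 µM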
LGR2 antag – Drosophila LGR2 receptor signaling inhibition | HEK293 LGR2, CRE-luciferase, bursicon-stimulated, 4 h | AID 720647 | 0.35% of 380,000 active | inhibition, % at 9.99 µM;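 active means drop in luminescence signal, shown as inhibition above about 50% in the replicate tests, limit read from the data, passing the limit was not always enough; inconclusive means probably only some replicates passing the limit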;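 further: agonist challenge used bursicon conditioned medium at about half maximal strength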
CF NFkB block – inhibitors of cystic fibrosis induced NF-kB; KKLEB NF-kB-GFP reporter, PAF-induced, GFP fluorescence overnight; inhibition, % at 5 µM; 0.86% of 360,000 active; AID 588850;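 active means at least 50% inhibition at 5 µM, scaled per plate between neutral and stimulator controls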;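 further: PAF is a Pseudomonas aeruginosa culture filtrate used as stimulus; plate controls were PAF-stimulated DMSO wells for no effect and unstimulated DMSO wells for full effect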
Starred values were filed as active, the others as inactive; u = inconclusive; x = no result given.

SMILES	KKLEB cytotox	iPSC survival up	TWEAK Fn14 block	HIF-2a block	LGR2 antag	CF NFkB block
Cc1ccccc1-c1cnc2c(c1)C(=O)N([C@H](C)CO)C[C@@H](C)[C@H](CN(C)Cc1cncnc1)O2	x	x	x	x	7.9	x
C[C@@H]1CN([C@@H](C)CO)S(=O)(=O)c2ccc(C3=CCCCC3)cc2O[C@@H]1CN(C)Cc1ccccn1	x	x	x	x	19.6	x
CCn1c(SCC(=O)N/N=C/c2c[nH]c3ccccc23)nnc1-c1ccc(C(C)(C)C)cc1	7.2	-1.3	59.7*	-11.9	7.1	-12.1
CN1CCN(/N=C/c2ccc(N(c3ccccc3)c3ccccc3)cc2)CC1	-42.9	-0.3	15.1	90.3*	78.1*	37.8
Cc1cccnc1Nc1nc(-c2ccccn2)cs1	5.3	-0.4	100.9*	-180.5	x	8.9
CCN(CC)c1ccc(C(=O)NC(=S)Nc2cc(S(=O)(=O)N3CCOCC3)ccc2-n2cncn2)cc1	-70.8*	-0.1	0.0	18.0	-25.7	30.8
COc1cc([C@H]2Oc3cc([C@H]4Oc5cc(O)cc(O)c5C(=O)[C@@H]4O)ccc3O[C@@H]2CO)ccc1O	-1.4	-0.3	-13.3	0.5	-7.0	20.2
COc1cccc(CN(C)C[C@H]2OCc3ccccc3-c3c(n(C)c4ccccc34)C(=O)N([C@H](C)CO)C[C@H]2C)c1	x	x	x	x	-11.4	x
CCC(=O)Nc1ccc2c(c1)C(=O)N(C)[C@@H]1CC[C@@H](CC(=O)NCCc3ccccc3)O[C@@H]1CO2	x	x	x	x	-1.1	x
O=C(Nc1ccc([N+](=O)[O-])cc1)Nc1nc(-c2ccc(Cl)s2)cs1	-47.0	-2.8	67.1*	13.2	49.4	48.3
Fc1ccc(-c2cnn3c(-c4ccncc4)ccnc23)cc1	-14.7	-2.0	61.0*	-154.5	-55.8	11.8
Cc1cccc(-c2ccc([C@H]3[C@@H](CO)N4C(=O)CN(C(=O)NC5CCCCC5)C[C@@H]34)cc2)c1	x	x	x	x	22.4	x
NC(=O)c1ccsc1NC(=O)COC(=O)c1ccc([N+](=O)[O-])o1	24.5	0.2	8.7	-0.5	-6.9	-16.7
c1csc(CCNc2ncnc3sc4c(c23)CCC4)c1	-20.7	-1.6	60.8*	-16.7	x	42.0
O=C(Nc1ccc(Cl)cc1)Nc1ccc(N2CCCC2)c(S(=O)(=O)Nc2ccccc2Cl)c1	-41.1	-0.5	74.8*	-21.7	42.4	42.6
COc1ccc(-n2cccc2/C=C2/NC(=O)N(c3cccc(Cl)c3)C2=O)cc1	3.4	-1.1	56.3*	-76.8	x	2.6
CC(C)NC(=O)N(C)C[C@@H]1OCCCC[C@@H](C)Oc2ccc(NS(=O)(=O)c3ccc(F)cc3)cc2C(=O)N([C@@H](C)CO)C[C@H]1C	x	x	x	x	-6.5	x
CN(C)CCN(C(=O)CCS(=O)(=O)c1ccccc1)c1nc2c(F)cccc2s1	8.6	-0.4	-1.8	4.8	-10.4	16.5
COC(=O)c1ccccc1NC(=O)N1c2ccccc2Sc2ccccc21	1.8	-0.4	-5.2	17.1	21.8	19.2
CCOc1ccc(/C=C2/SC(=S)N(CCC(=O)Nc3ccc(C(=O)O)cc3)C2=O)cc1	7.9	0.0	-72.1	-80.3	1.0	14.0
Cc1ccc(S(=O)(=O)Nc2ccc3c(c2)C(=O)N([C@@H](C)CO)C[C@H](C)[C@H](CN(C)C(=O)Nc2cccc4ccccc24)OCCCC[C@H](C)O3)cc1	x	x	x	x	-1.9	x
CCN(CC)C(=O)c1ccc(S(=O)(=O)N2CCC(c3nc4ccccc4s3)CC2)cc1	8.5	-2.2	45.6	15.9	x	-9.6
CC(=O)NCCc1ccc(S(=O)(=O)N2CCCC2)cc1	-1.1	7.3	82.0*	9.8	x	5.6
O=C(N/N=C/c1ccc(O)cc1)Nc1cccc2nsnc12	-37.8	-0.9	62.8*	-71.6	3.8	69.3*
CC(CNC(=O)c1cc(COc2ccc3ncccc3c2)on1)c1ccccc1 (configuration not stated)	-21.6	-0.4	59.8*	23.7	0.3	20.7
SMILES	KKLEB cytotox	iPSC survival up	TWEAK Fn14 block	HIF-2a block	LGR2 antag	CF NFkB block
Cc1occc(=O)c1O	-88.4*	2.0	5.4	-1.4	9.1	-16.9
COc1ccc(-c2cnc3c(NC=O)cc(-c4ccccc4)cn23)cc1OC	-38.2	-1.2	15.2	-22.4	-37.5	45.9
Cc1cc(C(=O)CSc2nnc3c(Cl)cc(Cl)cn23)c(C)n1C	3.4	2.3	-8.5	7.1	4.3	7.3
Cc1ccc2nc3cc([N+](=O)[O-])cc([N+](=O)[O-])c3cc2c1	-39.4	-1.5	87.5*	-130.5	u	68.1*
C[C@@H]1CN([C@H](C)CO)C(=O)c2cc(NS(=O)(=O)c3ccc(F)cc3)ccc2O[C@@H](C)CCCCO[C@H]1CN(C)Cc1ccncc1	x	x	x	x	2.2	x
CC(C)(C)c1ccc(/C=N/NC(=O)c2ccccn2)cc1	-34.8	-1.0	71.0*	-110.5	86.4*	-4.6
O=[N+]([O-])c1ccc(Sc2nccn2Cc2ccccc2)c([N+](=O)[O-])c1	-29.8	-3.1	69.5*	-3.9	13.0	47.6
CC1CCN(C2=NC(=O)/C(=C/c3ccccc3F)S2)CC1	7.9	-0.7	94.8*	32.8	48.6	-15.0
COCCN1CCN(C(=O)c2cc(COc3ccc(F)c(F)c3)on2)CC1	8.0	-0.4	76.9*	-93.8	-0.2	-3.6
COc1ccc(NC(=O)CN(C)CC(=O)Nc2ccc(C)c(S(=O)(=O)N3CCCCC3)c2)cc1	-3.1	6.5	17.2	2.8	2.8	7.4
O=C1c2ccccc2NC(c2ccc3c(c2)OCO3)N1O (configuration not stated)	4.9	-1.0	0.0	-185.3	x	-9.1
CCCCn1nnc(NC(=O)Cc2ccc(Cl)cc2)n1	0.2	-0.9	74.1*	-5.1	x	-1.2
COCCn1c(N)c(C#N)c2nc3ccccc3nc21	10.6	-1.3	6.1	-37.7	x	-9.6
O=C(CCN1C(=O)/C(=C/c2ccccc2Cl)SC1=S)NN1CCOCC1	11.0	-0.6	-3.0	1.2	4.4	-17.5
COc1cc([N+](=O)[O-])ccc1-c1ccc(/C=N\n2cnnc2)o1	1.8	-0.1	-46.0	4.2	3.6	-65.6
CC1(C)OC2CC3C4CCC5=CC(=O)CCC5(C)C4(F)C(O)CC3(C)C2(C(=O)CO)O1 (configuration not stated)	3.4	3.1	-13.9	12.9	-13.4	96.4*
Cc1nc(NC(=S)NC(=O)COc2ccccc2Cl)ccc1Br	15.0	-0.6	-40.6	-2.7	7.7	-20.2
CCc1ccc([C@@H]2C[C@H]3[C@@H](CN2S(=O)(=O)c2ccc(C)cc2)C(=O)C[C@@H](c2ccc(Cl)cc2)N3S(=O)(=O)c2ccccc2C)cc1	10.0	0.0	-13.9	9.8	11.4	-7.0
O=C1CC(c2ccccc2)CC(O)=C1C=NCc1ccc(Cl)c(Cl)c1 (configuration not stated)	1.5	4.3	76.4*	6.3	x	-4.8
CCOC(=O)/C(=C\c1ccc(N2CCC(c3ccccc3)=N2)cc1)C(C)=O	-4.1	-4.0	28.9	-90.5	22.1	0.3
CCn1c(/C=C/c2ccccc2)nc2ccccc21	-52.6*	-3.6	26.9	-175.3	11.0	-10.8
CCn1cc(C(=O)NCc2cccc(F)c2)c(=O)c2cc(F)c(N3CCN(C(=O)c4ccco4)CC3)cc21	-0.8	-0.5	51.8*	18.0	x	3.6
